Measured potencies and affinities stand elsewhere.
Assays:
Staphylococcus aureus = details: Concentration 32 ug.mL-1; ASSAY_TEST Inhibition of Bacterial Growth; detection method Absorption (OD600); MEDIA CAMHB; plate type 384well; NBS; CORNING #3640; time 18 hr
Escherichia coli = details: Concentration 32 ug.mL-1; ASSAY_TEST Inhibition of Bacterial Growth; detection method Absorption (OD600); MEDIA CAMHB; plate type 384well; NBS; CORNING #3640; time 18 hr

**Q.** With CC(=O)O[C@H]1C[C@@]2(C)C(C[C@@H](O)C3[C@@]4(C)CC[C@@H](OC(=O)C(N)CC(C)C)[C@@H](C)C4CC[C@@]32C)/C1=C(\CCC=C(C)C)C(=O)OCc1ccccc1 (some centres not stated) as the molecule, how does the Inhibition (Staphylococcus aureus) read?
**A.** The Inhibition was -0.87%.

**Q.** And the Inhibition (Escherichia coli)?
**A.** Its Inhibition is -4.43%.

**Q.** Which Inhibition (Staphylococcus aureus) does the source give for CC(=O)O[C@H]1C[C@@]2(C)C(CC(=O)C3[C@@]4(C)CCC(=O)[C@@H](C)C4CC[C@@]32C)/C1=C(\CCC=C(C)C)C(=O)OCc1ccccc1 (some centres not stated) here?
**A.** The Inhibition was 29.92%.

**Q.** And the Inhibition (Escherichia coli)?
**A.** Its Inhibition is -4.11%.

**Q.** CC(=O)O[C@H]1C[C@@]2(C)C(C[C@@H](O)C3[C@@]4(C)CC[C@@H](OC(=O)c5ccccc5C(=O)Nc5cccc(N)c5)[C@@H](C)C4CC[C@@]32C)/C1=C(\CCC=C(C)C)C(=O)OCc1ccccc1 (some centres not stated) was tested. Which Inhibition (Staphylococcus aureus) did it give?
**A.** The Inhibition was 1.65%.

**Q.** And the Inhibition (Escherichia coli)?
**A.** Its Inhibition is -0.14%.

**Q.** What does the source list for CC(=O)O[C@H]1C[C@@]2(C)C(C[C@@H](O)C3[C@@]4(C)CC[C@@H](OC(=O)c5ccccc5C(=O)OCCc5ccc(OCCO[N+](=O)[O-])cc5)[C@@H](C)C4CC[C@@]32C)/C1=C(\CCC=C(C)C)C(=O)OCc1ccccc1 (some centres not stated)?
**A.** Inhibition (Staphylococcus aureus): 8.23%; Inhibition (Escherichia coli): 0.28%

**Q.** Which results are given for CC(=O)O[C@H]1C[C@@]2(C)C(CC(=O)C3[C@@]4(C)CC[C@@H](OC(=O)CCCCO[N+](=O)[O-])[C@@H](C)C4CC[C@@]32C)/C1=C(\CCC=C(C)C)C(=O)OCc1ccccc1 (some centres not stated)?
**A.** Inhibition (Staphylococcus aureus): 9.81%; Inhibition (Escherichia coli): -0.69%

**Q.** How did the Inhibition (Staphylococcus aureus) turn out when CC(=O)O[C@H]1C[C@@]2(C)C(C[C@@H](O)C3[C@@]4(C)CC[C@@H](O)[C@@H](C)C4CC[C@@]32C)/C1=C(\CCC=C(C)C)C(=O)On1nnc2ccccc21 (some centres not stated) was run?
**A.** The Inhibition was 73.87%.

**Q.** What about the Inhibition (Escherichia coli) of the same molecule?
**A.** Its Inhibition is -6.08%.
